Compound activity from PubChem BioAssay.
KLK7 zymogen act: proKLK7 zymogen activators, primary screen, biochemical, fluorescence intensity; purified proKLK7, EDANS-DABCYL substrate fluorescence; 100% is mature enzyme control, 0% vehicle; AID 652039, 2013; activation, % at 7 µM; 370,000 tested, 0.9% active;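 active = activation above the mean of all tested compounds plus 3 SD, computed per campaign excluding outliers beyond control limits, cut at about 13% in these data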
Target sequence (P49862 whole entry, looked up): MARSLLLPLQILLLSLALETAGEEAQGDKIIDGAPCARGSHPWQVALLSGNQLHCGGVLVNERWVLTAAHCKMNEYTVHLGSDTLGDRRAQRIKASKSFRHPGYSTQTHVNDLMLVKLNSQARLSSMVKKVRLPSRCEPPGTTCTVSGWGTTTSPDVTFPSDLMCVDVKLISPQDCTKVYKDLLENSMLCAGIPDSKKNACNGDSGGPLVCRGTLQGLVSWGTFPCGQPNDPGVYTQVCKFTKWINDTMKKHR
Rin1-Abl PPI inh: inhibitors of Rin1-Abl protein binding, primary screen, biochemical, TR-FRET | 360,000 tested, 0.4% active | inhibition, % at 7.35 µM | AID 588664, 2011; in the data active = inhibition above about 5%, passing the limit was not always enough
MBD2 DNA inh: inhibitors of MBD2 binding to methylated DNA, primary screen, biochemical, TR-FRET, DNA-binding domain, human; Methyl-CpG-binding domain protein 2 (Homo sapiens), Q9UBB5; AID 686964, 2013; 370,000 tested, 0.31% active; inhibition, % at 4.4 µM; MBD2 binding to methylated oligonucleotide; in the data active = inhibition above about 13%
LEDGF integ inh: blockers of LEDGF/p75-dependent integrase strand transfer – biochemical, TR-FRET, high throughput, primary screen | 370,000 tested, 0.64% active | HIV-1 integrase (with human LEDGF/p75) | TR-FRET IN-LEDGF/p75 DNA integration, Eu/Cy5 | AID 743269, 2014 | inhibition, % at 3.7 µM;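 active = inhibition above the screen-wide mean plus 3 SD, cut at about 13% in these data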;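 also: signal is the Cy5 over europium emission ratio at 671 and 618 nm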
UHRF1 binding: UHRF1 methylated DNA binding inhibitors, primary screen, counter-screen for MBD2 inhibitor project, biochemical, TR-FRET, human UHRF1, single concentration | inhibition, % at 4.4 µM | 370,000 tested, 0.75% active | UHRF1 binding to methylated oligo | AID 687016, 2013 | E3 ubiquitin-protein ligase UHRF1 (Homo sapiens), Q96T88; in the data active = inhibition above about 21%;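 also: UHRF1 SRA domain binding a hemimethylated CpG hairpin DNA probe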
Neddyl block: inhibitors of cullin neddylation, primary screen, biochemical, TR-FRET, uHTS, NAE and Ubc12. calls only at 25 µM. NEDD8-conjugating enzyme Ubc12 (Homo sapiens) + NEDD8-activating enzyme E1 regulatory …. 360,000 tested, 0.58% active. AID 651699, 2012; in the data active = inhibition above about 36%
Neddyl conf: blockade of NEDD8 conjugation to cullin – biochemical, TR-FRET, single concentration, confirmation | TR-FRET cullin neddylation biochemical assay | calls only at 25 µM | 1,800 tested, 13% active | shares compounds with Neddyl block; in the data active = inhibition above about 40%;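 also: neddylation substrate is the cullin 1 ring ligase complex with SKP2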
Of the large screens only hits and unclear results are named; the others gave an inactive call (follow-up assays come after a bar, where shown). Shown are actives, neighbours in structure and some others; about 3.1% of the full set was active somewhere.

COc1ccc(Nc2nc3c(C)cccc3cc2C#N)cc1	none
Cc1ccccc1C(=O)Nc1nc2n(n1)C(c1ccccc1)CC(=O)N2 (stereo not drawn)	none
CCn1nc(NC(=O)C(C)C)c2cc3ccc(C)cc3nc21	Neddyl block active | Neddyl conf inactive
COc1ccc(NC(=O)CSc2nnc(-c3ccco3)c(-c3ccco3)n2)cc1OC	none
OCCC1CN(Cc2ccc3c(c2)CCO3)CCN1Cc1ccc(F)cc1 (stereo not drawn)	none
COc1cccc(C(=O)N2CCN(c3ccc(N4CCOCC4)nn3)CC2)c1	Neddyl block active
CC(=O)N(/N=C1\Sc2ccccc2C1=O)c1ccc(C)cc1C	none
COc1cc(C)c(Cl)cc1S(=O)(=O)n1cnc(C)c1	none
COc1ccc(/C=N/NC(=O)c2cc(-c3cccnc3)nc3ccccc23)c(OC)c1	none
c1cc2c3c(cccc3c1)-c1cnccc1-2	Neddyl block active | Neddyl conf active
Cc1cccc(NC(=O)[C@H](NC(=O)[C@@H]2Cc3ccccc3CN2)c2ccccc2)c1	none
Cc1cc(C)nc(N2CCC(C(=O)Nc3cccc(C(F)(F)F)c3)CC2)n1	none
Nc1c(C(=O)Nc2ccc(Br)cc2)sc2nc(-c3ccco3)ccc12	LEDGF integ inh 15 (not shown: Neddyl block)
Cc1ccc(NC(=O)CSc2nnc(Cn3cnc4ccccc43)o2)c(C)c1	none
O=C(CCc1ccccc1)Nc1nnc(-c2ccccn2)o1	Neddyl block active | Neddyl conf active
CCSc1nnc(-c2ccc(S(=O)(=O)N3CCCC3)cc2)n1C	Neddyl block active | Neddyl conf inactive
COc1ccc(OC)c(/C=N/Nc2cc(C)nc(N3CCOCC3)n2)c1	Neddyl block active | Neddyl conf inactive
CCOc1ccccc1N(C(=O)c1snc(C(N)=O)c1N)C(C(=O)NCCC(C)C)c1ccco1 (stereo not drawn)	Neddyl block active (no result: KLK7 zymogen act, MBD2 DNA inh, LEDGF integ inh, UHRF1 binding) | Neddyl conf inactive
Cc1cc(=O)[nH]c(SCC(=O)NCc2ccc3c(c2)OCO3)n1	none
C[C@H]1CN([C@@H](C)CO)C(=O)CCCn2nncc2CO[C@H]1CN(C)S(=O)(=O)c1cccc(F)c1	none
Cc1ccc(C2(C)NC(=O)N(CC(=O)Nc3ccc(S(=O)(=O)Nc4nccs4)cc3)C2=O)cc1 (stereo not drawn)	none
CCn1cc(C(=O)O)c(=O)c2cc(F)c(N3CCN(C(=O)Nc4ccccc4)CC3)cc21	Neddyl block active | Neddyl conf inactive
CCOC(=O)c1ccc2ncc(C(=O)OCC)c(NCCN3CCOCC3)c2c1	none
Cc1cc2oc(=O)cc(CN3CCCCC3)c2cc1C	none
CC(Sc1ccc2nnc(-c3ccc(F)cc3)n2n1)C(=O)O (stereo not drawn)	none
O=c1c(Cc2ccccc2)c(O)c2cccc3c4c(n1c23)CCCC4	Neddyl block active | Neddyl conf inactive
Clc1ccc(NCc2cccnc2)cc1	none
COc1ccc2cc(C(=O)C3CCCN(C(=O)/C=C/c4ccccn4)C3)ccc2c1 (stereo not drawn)	Neddyl block active | Neddyl conf inactive
COc1ccc(CNC(=O)c2cc(C3CC3)nc3c2cnn3C(C)C)cc1OC	none
CN1CCc2c(sc3nc(SCC(=O)N4CCOCC4)nc(N)c23)C1	Neddyl block active | Neddyl conf inactive
COc1cccc(/C=C/C(=O)OCC(=O)c2cc(C)n(CC3CCCO3)c2C)c1OC (stereo not drawn)	Neddyl block active | Neddyl conf inactive
CCOC(=O)c1ccccc1OC(=O)CS(=O)c1ccccc1[N+](=O)[O-] (stereo not drawn)	none
